Screens: PubChem, several laboratories
Hsp70 act = transcriptional activators of Hsp70; HeLa Hsp70 promoter luciferase reporter, luminescence; scaled: vehicle 0, proteasome-inhibitor control 100%; activation, % at 10 µM; actives 0.04% (n = 200,000);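 active = activation above the mean across all tested compounds plus 3 SD, cutoff set per campaign, cut at about 5.5% in these data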;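 also: 100% = MG132 at 30 µM as the positive control and 0% = DMSO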
TNF necrop inh = blocks TNF-alpha induced death of Jurkat FADD-/- cells; Jurkat FADD-/- TNF necroptosis rescue, ATP luminescence, 24 h; 0 = TNF only, 100 = no-TNF cells; activation (protection from cell death), % at 10 µM; actives 0.068% (n = 220,000);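 active = activation, meaning protection from cell death, of at least 50% relative to plate controls; inactive = activation below 50%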;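 also: necroptosis triggered by 40 ng/mL TNF-alpha added together with compound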
HSF-1 act = increases HSF-1 driven luciferase reporter signal | NIH3T3-HGL HSF-1 luciferase reporter, MG132, 8 h; 100% = twice DMSO control signal | activation, % at 9 µM | actives 1.7% (n = 300,000) | AID 504408;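 active = mean replicate activation of at least 50% with a set share of replicates each reaching 50%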;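 also: 0% = median of the neutral control wells and 100% = twice that signal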
zVAD death inh = blocks zVAD induced death of L929 cells. L929 zVAD necroptosis rescue, ATP luminescence, 24 h; with zVAD 60 µM. actives 0.38% (n = 220,000). viability rescue, % at 10 µM;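 active = activation, scaled between plate controls, above about 75%, limit read from the data; inactive = activation under that limit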;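 also: 0% = zVAD with DMSO and 100% = DMSO alone without zVAD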
zVAD death conf = confirmed blocker of zVAD induced death in L929 cells; shares compounds with zVAD death inh; L929 zVAD-induced necroptosis rescue, ATP luminescence, 24 h; activation (protection from necroptosis), % at 10 µM; actives 16% (n = 760); AID 463117;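 active = mean protection from necroptosis of at least 50% over duplicate tests; inactive = mean protection below 50%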;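 also: 0% = cells with zVAD alone and 100% = vehicle cells without zVAD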
Active calls of the source: *; . = not tested or not shown. Rows were chosen to be rich in hits. Some 1.9% of all compounds tested hit in one or more screens of this group.

SMILES	Hsp70 act	TNF necrop inh	HSF-1 act	zVAD death inh	zVAD death conf
CC(=O)NC(C)(CC(=O)c1ccccc1)c1ccccc1 (centres undefined)	.	.	20.4	.	.
COc1ccc(OCCC(=O)NCC23CC4CC(CC(C4)C2)C3)cc1	-0.1	1.1	-0.8	94.4*	4.1
Cc1ccc(C(=O)NC(=S)NNC(=O)c2ccccc2O)cc1	.	.	4.7	.	.
Cc1cc(C(=O)N/N=C/C=C/c2cccc([N+](=O)[O-])c2)n[nH]1	-0.4	18.6	30.6	87.2*	0.5
COc1ccc(C(=O)/C=C/Nc2ccc(S(N)(=O)=O)cc2)cc1OC	.	4.5	.	0.6	.
COc1ccc(-c2oc3ncnc(NCCCN4CCOCC4)c3c2-c2ccc(OC)cc2)cc1	-0.2	-5.6	-7.9	76.7*	-0.3
C/C(=N\NC(=O)COc1cc(C)cc(C)c1)c1cccc(NC(=O)C2CCC2)c1	.	.	-26.0	.	.
c1ccc(-c2csc3ncnc(NCc4ccccn4)c23)cc1	.	-11.2	-4.3	78.3*	3.9
COC(=O)c1ccc(CSc2nc3ccc(S(=O)(=O)N4CCOCC4)cc3[nH]2)cc1	-0.4	0.2	-18.7	0.3	.
CN(C)C(=O)C1CCC(=O)N1Cc1cccs1 (centres undefined)	-0.3	0.3	.	0.0	.
O=C(Nc1ccc(S(=O)(=O)NC2=NCCCCC2)cc1)c1ccc2ccccc2n1	-0.4	0.6	7.2	7.7	.
CC(=O)c1ccc(OCC(=O)Nc2ccc3c(c2)CCC3)cc1	0.1	-2.0	.	75.3*	0.1
COCC(C)n1c(C)cc(C(=O)CSc2nnnn2-c2ccc(O)cc2)c1C (centres undefined)	-0.4	0.0	-3.0	75.7*	47.4
Brc1ccc2[nH]c3c(NCc4ccccn4)ncnc3c2c1	.	7.9	4.9	75.0*	1.7
CCCC(C)C(=O)Nc1ncc(S(=O)(=O)c2ccc([N+](=O)[O-])cc2)s1 (centres undefined)	.	.	14.0	.	.
CCC(=O)N1CCN(c2ccc(NC(=S)NC(=O)COc3ccccc3)cc2)CC1	-0.1	-0.7	-32.8	0.8	.
C=C1C(=O)[C@@]23[C@H](O)C[C@@H]4C(C)(C)CC[C@H](O)[C@@]4(C)[C@@H]2CC[C@@H]1[C@H]3O	-0.3	-26.8	-6.6	121.2*	78.1*
O=C(OCn1ncc(Cl)c(Cl)c1=O)c1cccc(C(F)(F)F)c1	1.4	-17.0	31.0	98.8*	20.6
O=C(Nc1cccc2ccccc12)c1ccc(Br)o1	0.2	-1.0	.	0.0	.
CCCC(=O)Nc1nc2ccc(S(N)(=O)=O)cc2s1	-0.1	-0.2	-13.8	79.9*	1.3
Nc1nonc1-n1nnc(C(=O)N/N=C/c2ccc(Br)cc2)c1CSC1=NCCS1	-0.3	-6.8	10.7	77.8*	2.3
O=C(CNCCc1ccccc1)N1CCc2ccccc2C1	0.1	2.5	1.2	1.0	.
CCOCCc1nnc(NC(=O)Cc2c(F)cccc2Cl)s1	0.4	-0.8	1.1	0.7	.
O=C(Nc1ccc(F)cc1)Nc1ccc(N2CCCC2)c(S(=O)(=O)Nc2ccccc2Cl)c1	-0.1	2.0	3.6	75.9*	72.1*
Cc1ccc(NC(=O)CN2C(=O)S/C(=C/c3ccncc3)C2=O)cc1	.	.	-11.3	.	.
SMILES	Hsp70 act	TNF necrop inh	HSF-1 act	zVAD death inh	zVAD death conf
O=C(Nc1cccc([N+](=O)[O-])c1)c1cc2ccccc2cc1O	.	-27.3	1.2	3.7	.
O=C(Nc1cccc(Oc2ccc3c(c2)C(=O)NC3=O)c1)c1cccs1	-0.2	0.2	-4.8	87.0*	43.4
O=C(N/N=C/C=C/c1ccccc1)c1cc(C2CC2)[nH]n1	.	8.2	11.9	77.4*	4.3
Cc1ccc(NC(=O)CN(C)C(=O)c2cc3ccccc3o2)cc1	0.1	0.7	14.0	5.5	.
COc1ccc(NC(=O)c2ccc3c(c2)N(C)CCS3)cc1	.	.	14.1	.	.
Cc1cccc(OCC(=O)NCCCNC(=O)c2ccco2)c1	.	.	6.1	.	.
CC(C)CC(=O)Nc1nc2ccc(S(C)(=O)=O)cc2s1	-0.5	-5.4	9.8	80.5*	10.2
CC1(C)CC(=O)C=C(Nc2cc(-c3ccccc3)[nH]n2)C1	-0.3	12.3	-34.1	90.8*	24.0
Cc1ccc(C(=O)NCC(=O)N2CCC(Cc3ccccc3)CC2)cc1	.	.	4.1	.	.
Clc1ccc(/C=N/Nc2ncnc3nc[nH]c23)cc1	.	-10.1	26.9	78.1*	43.1
C#CC[N+](C)(C)CCCCCCCCCC	-0.1	-5.9	-16.2	-0.2	.
C=CCOc1ccc(/C=N/Nc2ccccn2)cc1OC	-0.3	8.4	65.5*	85.4*	1.0
Clc1nssc1=Nc1ccc(Br)cc1	-0.3	-2.1	-19.1	-0.4	.
COc1ccc(/C=N/Nc2ccccn2)c(OC)c1OC	0.2	26.8	32.9	82.7*	12.0
O=C(O)CCc1nn2c3ccccc3nc2n(Cc2ccccc2)c1=O	0.1	0.2	0.6	7.9	.
c1ccn(-c2ccc(-c3ccn[nH]3)cc2)c1	0.1	7.4	-4.7	85.6*	4.8
O=C(N/N=C\c1cccc(Cl)c1)c1n[nH]c2c1CCCC2	0.1	6.3	11.3	82.6*	27.5
COc1ccc(Cl)cc1NC(=O)COc1cccc(-n2cnnn2)c1	-0.4	-0.3	7.0	80.8*	33.3
CC(C)C(=O)Nc1ccc(-c2nnc(-c3ccccc3)o2)cc1	.	.	6.7	.	.
CCC(C)c1ccc(OCC(=O)Nc2ccc3[nH]c(=O)[nH]c3c2)cc1 (centres undefined)	0.2	1.8	-9.4	77.9*	40.2
CC(=O)/C=C(\C)Nc1ccc(-c2cnc(-c3ccccc3)o2)cc1	0.5	-4.0	14.1	95.6*	22.4
COc1ccccc1-c1nc(-c2ccncc2)no1	-0.2	-4.7	11.5	-0.3	.
COCCn1c(=NC(=O)/C=C/c2ccccc2)sc2cc(NC(C)=O)ccc21	-0.3	-4.1	-0.9	80.5*	7.4
N#Cc1c(N)n[nH]c1-c1cc2c([nH]1)CCCC2	0.1	10.8	-3.7	87.5*	44.7
CCn1c(SCC(=O)NCc2ccco2)nc2ccccc2c1=O	0.1	-0.4	14.9	0.1	.
CN=C1S/C(=C\c2cc(C)n(-c3ccccc3F)c2C)C(=O)N1C	0.2	-13.0	-82.7	78.2*	5.7
Cc1ccc(S(=O)(=O)N(C)C)cc1NC(=O)CCNC(=O)c1ccco1	.	.	-31.4	.	.
CCCN1C(=O)/C(=C/c2ccc3c(c2)OCO3)NC1=S	0.1	45.6	20.6	87.2*	90.4*
CN1CCN(c2ccc(-c3ccnn3C(=O)Nc3cccc(C(F)(F)F)c3)cc2)CC1	0.5	6.1	30.0	84.5*	50.8*
